Test results from the supplement of paper PMC6992640.
Structures can show the parent of a compound that is named as a salt. ± gives the standard deviation of the averaged measurements.

Legend:
Experiment in all cases: cell viability (% of vehicle); higher = less cytotoxic
Conditions in all cases: 10 µM; 72 h
[1] = test system: HCI01 (cells of a triple-negative basal-like breast cancer xenograft)
[2] = test system: HCI03 (cells of an ER-positive luminal breast cancer xenograft)
[3] = test system: HCI09 (cells of a triple-negative luminal androgen receptor type breast cancer xenograft)
[4] = test system: HCI11 (cells of an ER-positive luminal breast cancer xenograft)
[5] = test system: HCI13 (cells of an ER-positive luminal breast cancer xenograft)
[6] = test system: HCI16 (cells of a triple-negative basal-like breast cancer xenograft)
[7] = test system: UCD52 (cells of a triple-negative basal-like breast cancer xenograft)
[8] = test system: WHIM2 (cells of a triple-negative basal-like breast cancer xenograft)
[9] = test system: WHIM30 (cells of a triple-negative basal-like breast cancer xenograft)
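Also: PDX cells carrying CMV promoter-driven luciferase, viability read as total photon flux per second by IVIS imaging following D-luciferin, vehicle control 0.1% DMSO.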

SMILES	cell viability [1]	cell viability [2]	cell viability [3]	cell viability [4]	cell viability [5]	cell viability [6]	cell viability [7]	cell viability [8]	cell viability [9]
O=S(=O)(F)Cc1ccccc1	131 ± 25	127	89.27 ± 0.7	92.5	87.2 ± 19	100	106.1 ± 0.78	104 ± 31	111 ± 22
CC(C)OC(=O)[C@H](C)N[P@](=O)(CO[C@H](C)Cn1cnc2c(N)ncnc21)Oc1ccccc1	97.2 ± 1.3	109	87.9 ± 11	112	65.7 ± 8	183	103.7 ± 0.83	117.1 ± 0.62	144 ± 8.2
C[N+](C)(C)CCCCCCCCCC[N+](C)(C)C.[Br-].[Br-] [Decamethonium Bromide]	110 ± 4.6	120	100 ± 6.9	102	105 ± 1.9	105	78.9 ± 6.2	89.8 ± 8.7	101 ± 10
OC(c1ccccc1)(c1ccccc1)C1CCNCC1 [Azacyclonol]	98.1 ± 19	137	84.5 ± 38	93.8	79 ± 10	110	95.8 ± 10	109 ± 34	113 ± 2.1
CC(C)NCC(O)c1ccccc1Cl.Cl (configuration not stated) [Clorprenaline HCL]	104 ± 18	121	73.1 ± 30	93.9	83.1 ± 11	104	90.6 ± 16	88.3 ± 13	103 ± 2.4
CN1[C@@H]2C[C@@H](O)C[C@H]1[C@@H]1O[C@@H]12 [Scopine]	134 ± 21	138	110 ± 8.5	110	129 ± 14	99	103 ± 18	112 ± 21	144 ± 4
CCC1(C)CC(=O)NC(=O)C1 [Bemegride]	112 ± 13	96.5	91.7 ± 10	109	162 ± 13	108	85.8 ± 8.3	97.9 ± 6	97.2 ± 8.1
CCN(C)C(=O)Oc1cccc(C(C)N(C)C)c1 (configuration not stated) [Rivastigmine]	107 ± 11	112	109 ± 4.2	106	98.3 ± 1.7	96.3	101 ± 7.6	103 ± 16	118 ± 9.7
Cn1cc(C2=C(c3cn(C4CCN(Cc5ccccn5)CC4)c4ccccc34)C(=O)NC2=O)c2ccccc21	94 ± 30	95.8	72.7 ± 44	82.3	72.1 ± 9.6	99.5	49 ± 7.5	107 ± 18	119 ± 5.6
Cc1ccc(-n2nccn2)c(C(=O)N2CCN(c3nc4cc(Cl)ccc4o3)CCC2C)c1 (configuration not stated)	136 ± 9.6	88	39.5 ± 27	93.5	101 ± 34	101	91.9 ± 10	118 ± 22	136 ± 3.4
CCN(C)C(=O)Oc1cccc(C(C)N(C)C)c1.O=C(O)C(O)C(O)C(=O)O (configuration not stated) [Rivastigmine Tartrate]	115.8 ± 0.12	116	127 ± 62	119	133 ± 51	151	111 ± 15	91.8 ± 31	131 ± 13
N/C(N)=N\N.Cl [Aminoguanidine hydrochloride]	100 ± 16	105	95.2 ± 6.9	64	90 ± 2.4	118	99.6 ± 9.3	95.1 ± 21	53.4 ± 6.4
CCC(C(N)=O)N1CCCC1=O (configuration not stated) [Levetiracetam]	141 ± 6.8	166	116 ± 17	98	107 ± 14	120	126 ± 17	91.7 ± 10	143 ± 4.9
COc1ccc(C(=O)N2CCCC2=O)cc1 [Aniracetam]	102 ± 2	107	147 ± 79	104	139 ± 1.5	95.4	96 ± 7.3	94.8 ± 14	86.1 ± 6.5
N#Cc1ccccc1-c1cc(-c2ccccn2)cn(-c2ccccc2)c1=O [Perampanel]	102 ± 10	89.9	85.1 ± 33	94	83.3 ± 4.5	70.4	79.2 ± 12	89.14 ± 0.86	97 ± 4.1
CN(C)C(=O)C(CCN1CCC(O)(c2ccc(Cl)cc2)CC1)(c1ccccc1)c1ccccc1.Cl [Loperamide HCl]	102 ± 20	84.8	53.5 ± 15	98.7	79.2 ± 6.6	95.1	49.1 ± 1.4	59.8 ± 8.3	102 ± 9.7
CCC1=C[C@H]2CN3CCc4c([nH]c5ccccc45)[C@@](C(=O)OC)(C2)[C@@H]13 [Catharanthine]	88.2 ± 14	122	99.5 ± 13	92.1	94 ± 2.4	124	101 ± 2.3	85.5 ± 14	97 ± 3.2
CN1C(=O)CCS(=O)(=O)C1c1ccc(Cl)cc1 (configuration not stated) [Chlormezanone]	90 ± 11	118	92.3 ± 7.5	105	71.1 ± 7.2	122	104 ± 10	113 ± 12	172.2 ± 0.74
CC(C)c1c(CN(C)C(C)Cc2ccccc2)n(C)n(-c2ccccc2)c1=O (configuration not stated) [Famprofazone]	121 ± 24	129	79.2 ± 5.1	111	85.3 ± 14	121	87.7 ± 11	97.6 ± 16	124 ± 8.3
Cl.O=C1CCC2(O)C3Cc4ccc(O)c5c4C2(CCN3CC2CC2)C1O5 (configuration not stated) [Naltrexone HCl]	120 ± 20	143	108.5 ± 0.5	108	167 ± 2.8	151	80.3 ± 20	88.9 ± 6	92.9 ± 7.2

SMILES	cell viability [1]	cell viability [2]	cell viability [3]	cell viability [4]	cell viability [5]	cell viability [6]	cell viability [7]	cell viability [8]	cell viability [9]
C[C@]12COC(=O)C[C@@H]1CC[C@@H]1[C@@H]2CC[C@@]2(C)[C@H]1CC[C@]2(C)O [Oxandrolone]	98.9 ± 17	108	107.8 ± 0.62	89.1	147 ± 18	117	95.8 ± 5.3	110 ± 23	110 ± 13
CCNCC.O=S(=O)(O)c1cc(O)ccc1O [Ethamsylate]	162 ± 90	124	99.4 ± 7	98	97.8 ± 10	126	109 ± 13	92.2 ± 12	103 ± 4.7
O=c1[nH]c2ccccc2n1C1CCN(CCCC(c2ccc(F)cc2)c2ccc(F)cc2)CC1 [Pimozide]	103 ± 21	104	48.1 ± 31	70.4	69.39 ± 0.41	103	86.7 ± 16	103 ± 24	93.69 ± 0.39
CN(C)C1C(=O)C(C(N)=O)=C(O)C2(O)C(=O)C3=C(O)c4c(O)cccc4C(C)(O)C3CC12.Cl (configuration not stated) [Tetracycline Hydrochloride]	105 ± 10	108	89.46 ± 0.85	96.7	92.1 ± 4.3	87.5	77.3 ± 1.4	77.1 ± 20	116 ± 19
O.O=P1(N(CCCl)CCCl)NCCCO1 (configuration not stated) [Cyclophosphamide monohydrate]	133 ± 17	147	90.3 ± 17	125	140 ± 5.4	125	98.5 ± 2.4	106 ± 2.2	130 ± 8.5
Cl.NCC1(CC(=O)O)CCCCC1 [Gabapentin HCl]	142 ± 42	121	94.2 ± 3.2	90.2	109 ± 14	120	80.45 ± 0.75	85.7 ± 7.6	115.5 ± 0.43
Nc1nc(N)nc(NC2CC2)n1 [Cyromazine]	111 ± 13	182	107 ± 1.9	97.8	109 ± 22	134	100 ± 2.3	105 ± 28	154 ± 13
CC(=O)O[C@@]12CO[C@@H]1C[C@@H](O)[C@@]1(C)C(=O)[C@@H](O)C3=C(C)[C@@H](O)C[C@@](O)([C@@H](OC(=O)c4ccccc4)[C@H]21)C3(C)C [10-DAB (10-Deacetylbaccatin)]	138 ± 19	107	99.3 ± 2.1	108	97.8 ± 2.6	126	79.2 ± 2.9	84.7 ± 18	126 ± 7.2
O=C(O)CCCc1ccc(N(CCCl)CCCl)cc1 [Chlorambucil]	109 ± 15	179	99.8 ± 1.1	92	113.2 ± 0.69	131	108 ± 4.7	96.7 ± 9.3	126 ± 8.3
Br.CN1C2CC(OC(=O)C(CO)c3ccccc3)CC1C1OC12 (configuration not stated) [Scopolamine hydrobromide]	108 ± 3.9	120	91.5 ± 17	104	83.67 ± 0.26	127	90.98 ± 0.47	122 ± 1.4	133.3 ± 1.1
Cc1c(N)nc(C(CC(N)=O)NCC(N)C(N)=O)nc1C(=O)NC(C(=O)NC(C)C(O)C(C)C(=O)NC(C(=O)NCCc1nc(-c2nc(C(=O)NCCC[S+](C)C)cs2)cs1)C(C)O)C(O[C@@H]1O[C@@H](CO)[C@@H](O)[C@H](O)[C@@H]1O[C@H]1O[C@H](CO)[C@@H](O)[C@H](OC(N)=O)[C@@H]1O)c1cnc[nH]1 (some centres not stated) [Bleomycin Sulfate]	117 ± 3.2		61.2 ± 15	106	39.2 ± 24	83.4	109 ± 6.6	77 ± 1.2	100 ± 27
CC(=O)OC1CC2CCC3C(CCC4(C)C3CC([N+]3(C)CCCCC3)C4OC(C)=O)C2(C)CC1[N+]1(C)CCCCC1.[Br-].[Br-] (configuration not stated) [Pancuronium dibromide]	99.4 ± 8.2	106	105 ± 2.1	93.3		95.5	79.4 ± 3.5	94.3 ± 4.8	103 ± 4.2
NC(Cc1ccc(N(CCCl)CCCl)cc1)C(=O)O (configuration not stated) [Melphalan]	76 ± 14	116	91.1 ± 6.3	107	77.7 ± 3.6	63.1	75.3 ± 11	58.5 ± 8.7	124 ± 3.2
NCCC(O)(P(=O)([O-])O)P(=O)([O-])O.[Na+].[Na+] [Pamidronate Disodium]	85.1 ± 9.1	82.9	86.9 ± 2.1	80.8	95.2 ± 14	59.9	76.4 ± 15	75 ± 21	92.4 ± 13
CC12CCC3C(CC=C4CC(O)CCC43C)C1CCC2=O (configuration not stated) [Dehydroepiandrosterone (DHEA)]	124 ± 8.8	107	87 ± 21	112	111 ± 12	102	98.2 ± 9.5	93.3 ± 20	111 ± 4
O=C1CCC2(O)C3Cc4ccc(O)c5c4C2(CCN3CC2CC2)C1O5 (configuration not stated) [Naltrexone]	111 ± 8.9	121	97.4 ± 10	103	100.1 ± 0.98	93.4	94.5 ± 12	92.4 ± 14	130 ± 23
CC(C)CC(CN)CC(=O)O (configuration not stated) [Pregabalin]	97.8 ± 10	104	90.8 ± 9	95.6	138 ± 18	70.8	78.2 ± 7.7	81.4 ± 9.4	111 ± 21
c1ccc2c(c1)sc1ccccc12 [Dibenzothiophene]	137 ± 39	105	87.3 ± 1.6	103	85 ± 12	123	115 ± 14	117 ± 11	98.7 ± 1
COc1cc2c(cc1OC)C13CCN4CC5=CCOC6CC(=O)N2C1C6C5CC43 (configuration not stated) [Brucine]	90.3 ± 9.9	132	98.2 ± 29	94.5	106 ± 11	100	106 ± 1.5	83.5 ± 22	96.6 ± 4.8
CCC(COC(=O)c1cc(OC)c(OC)c(OC)c1)(c1ccccc1)N(C)C (configuration not stated) [Trimebutine]	116 ± 6.9	109	103 ± 7.8	92.9		135	84.9 ± 15	96.2 ± 2.8	111.2 ± 0.53
